A short description of test [1]: binders of probe aFSTL3 on microarray, primary screen, stem cell growth factor project, biochemical, small-molecule microarray, fluorescence 635/667 (AID 1064).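 Further: measures binding of the biotinylated anti-FSTL3 antibody to printed compounds.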 The following applies: higher = more signal.
Test [2] is described as follows: binders from COS7 lysate, DM2A8 probe, primary screen, torsin A project, cell lysate, small-molecule microarray, fluorescence 635/667 (AID 1065). The following applies: higher = more signal, COS7 lysate expressing mutant human TOR1A.
Test [3] can be described thus: binders of probe aFGF2 on microarray, primary screen, stem cell growth factor project, biochemical, small-molecule microarray, fluorescence 635/667 (AID 1067).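 Further: measures binding of biotinylated aFGF2 protein to printed compounds on slides; z-score merges feature fluorescence and signal-to-noise across triplicate slides.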 The settings on record: higher = more signal.
A short description of test [4]: binders of probe aFGF10 on microarray, primary screen, stem cell growth factor project, biochemical, small-molecule microarray, fluorescence 635/667 (AID 1071).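 Further: score merges 667 nm spot intensity and signal to noise from triplicate slides.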 The following applies: higher = more signal.
For test [5], the target named is Neurogenic locus notch homolog protein 2 (Homo sapiens) (UniProt Q04721). Kind of test: Notch2 binders on small-molecule microarrays, primary screen, biochemical, small-molecule microarray, 635 nm fluorescence, stem cell growth factors (AID 1073). The following applies: Notch2 binding, higher = more signal.
In test [6] the target is Pro-neuregulin-1, membrane-bound isoform (Homo sapiens) (UniProt Q02297). Kind of test: NRG1 binders on small-molecule microarrays, primary screen, psychiatric disease protein project, biochemical, small-molecule microarray, fluorescence 635/667 (AID 1075).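 Further: score combines 667 nm spot fluorescence with signal to noise.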 The settings on record: NRG1 binding, 635 nm fluorescence, higher = more signal.
Test [7] deals with Neuregulin-1 EGF-like domain. Kind of test: binders of neuregulin-1 EGF-like domain, primary screen, biochemical, small-molecule microarray, 635 nm fluorescence (AID 1081).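 Further: binding of the protein to compounds printed on small-molecule microarray slides.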 The following applies: small-molecule microarray binding, higher = more signal.
The nature of test [8]: FRG1 promoter luciferase signal modulators, primary screen, FRG1 inhibition for FSHD, cell-based, C2C12 myotubes, firefly/Renilla luciferase, luminescence (AID 1084). The settings on record: higher = more signal, called active from +8 up or from −8 down.
The nature of test [9]: binders of probe aFST on microarray, primary screen, stem cell growth factor project, biochemical, small-molecule microarray, fluorescence 635/667 (AID 1086).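 Further: score merges 667 nm fluorescence with signal-to-noise of each printed compound spot.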 The settings on record: higher = more signal.
A short description of test [10]: binders of probe aHhip on microarray, primary screen, stem cell growth factor project, biochemical, small-molecule microarray, fluorescence 635/667 (AID 1087).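 Further: score merges spot fluorescence at 667nm with spot signal to noise ratio.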 The following applies: higher = more signal.
The subject of test [11] is PRMT1 (protein arginine N-methyltransferase 1). Kind of test: PRMT1 binders on small-molecule microarrays, primary screen, biochemical, small-molecule microarray, 635 nm fluorescence (AID 1088).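 Further: binding of Prmt1 protein to compounds spotted on small-molecule microarray slides.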 The settings on record: small-molecule microarray binding, higher = more signal.
Test [12] in a line: yeast growth modulation, basal conditions, primary screen, YJM789 clinical isolate, OD600, 24 h (AID 1089).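 Further: growth of clinical yeast isolate S. cerevisiae YJM 789 seeded 1000 cells per well; test concentration not given here.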 The settings on record: S. cerevisiae YJM789 growth, higher = more signal, called active from +8 up or from −8 down.
Test [13] can be described thus: fission yeast growth modulation, primary screen, strain 972, OD600, 24 h, no modulator (AID 1090).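 Further: basal condition with compound alone and no growth modifier present; test concentration not given here.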 The following applies: S. pombe 972 growth, higher = more signal, called active from +8 up or from −8 down.
Test [14] is described as follows: S. cerevisiae growth modulation with rapamycin, primary screen, strain BY4716, OD600, 96 h (AID 1091). Further: test concentration not given here. The settings on record: higher = more signal, called active from +8 up or from −8 down.
The target in test [15] is Torsin-1A-interacting protein 2 (Homo sapiens) (UniProt Q8NFQ8). Kind of test: LULL1 binders on small-molecule microarray, primary screen, cell lysate, human LULL1 lysate, 635/667 nm fluorescence (AID 1092).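 Further: score merges per-feature 667 nm fluorescence with signal-to-noise.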 The settings on record: hLULL1 lysate binding, 635 nm fluorescence, higher = more signal.
The nature of test [16]: E. coli growth modulation, two-sided OD650, primary screen, E. coli filamentation project, strain DRC41, 24 h (AID 1093).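 Further: MC1000 strain lacking acrAB efflux and sulA so SOS filamentation is blocked; test concentration not given here.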 The settings on record: OD650, 24 h, higher = more signal, called active from +8 up or from −8 down.
Test [17] in a line: small-molecule microarray binders of probe aLefty2, primary screen, biochemical, biotinylated probe, 635/667 nm fluorescence (AID 1094).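 Further: score merges spot fluorescence near 667 nm with spot signal-to-noise ratio.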 The following applies: higher = more signal.
In test [18] the test system is Noggin (protein binding on small-molecule microarray). Kind of test: Noggin binders on small-molecule microarray, primary screen, biochemical, 635/667 nm fluorescence (AID 1095).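 Further: score merges 667 nm feature fluorescence with signal to noise over triplicate slides.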 The settings on record: 635 nm fluorescence, higher = more signal.
For test [19], the target named is Neurogenic locus notch homolog protein 3 (Homo sapiens) (UniProt Q9UM47). Kind of test: NOTCH3 binders on small-molecule microarray, primary screen, biochemical, 635/667 nm fluorescence (AID 1096). The following applies: NOTCH3 binding, 635 nm fluorescence, higher = more signal.
Test [20] can be described thus: small-molecule microarray binders of probe aEGFR, primary screen, biochemical, biotinylated probe, 635/667 nm fluorescence (AID 1097).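 Further: probe is a biotinylated anti-EGFR antibody binding compounds printed on slides; score combines fluorescence near 667 nm and signal to noise of each spot.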 The following applies: higher = more signal.

Calls of active or inactive are those of the source.

Chain of Neurogenic locus notch homolog protein 3 (Homo sapiens) (Q9UM47 whole entry, looked up): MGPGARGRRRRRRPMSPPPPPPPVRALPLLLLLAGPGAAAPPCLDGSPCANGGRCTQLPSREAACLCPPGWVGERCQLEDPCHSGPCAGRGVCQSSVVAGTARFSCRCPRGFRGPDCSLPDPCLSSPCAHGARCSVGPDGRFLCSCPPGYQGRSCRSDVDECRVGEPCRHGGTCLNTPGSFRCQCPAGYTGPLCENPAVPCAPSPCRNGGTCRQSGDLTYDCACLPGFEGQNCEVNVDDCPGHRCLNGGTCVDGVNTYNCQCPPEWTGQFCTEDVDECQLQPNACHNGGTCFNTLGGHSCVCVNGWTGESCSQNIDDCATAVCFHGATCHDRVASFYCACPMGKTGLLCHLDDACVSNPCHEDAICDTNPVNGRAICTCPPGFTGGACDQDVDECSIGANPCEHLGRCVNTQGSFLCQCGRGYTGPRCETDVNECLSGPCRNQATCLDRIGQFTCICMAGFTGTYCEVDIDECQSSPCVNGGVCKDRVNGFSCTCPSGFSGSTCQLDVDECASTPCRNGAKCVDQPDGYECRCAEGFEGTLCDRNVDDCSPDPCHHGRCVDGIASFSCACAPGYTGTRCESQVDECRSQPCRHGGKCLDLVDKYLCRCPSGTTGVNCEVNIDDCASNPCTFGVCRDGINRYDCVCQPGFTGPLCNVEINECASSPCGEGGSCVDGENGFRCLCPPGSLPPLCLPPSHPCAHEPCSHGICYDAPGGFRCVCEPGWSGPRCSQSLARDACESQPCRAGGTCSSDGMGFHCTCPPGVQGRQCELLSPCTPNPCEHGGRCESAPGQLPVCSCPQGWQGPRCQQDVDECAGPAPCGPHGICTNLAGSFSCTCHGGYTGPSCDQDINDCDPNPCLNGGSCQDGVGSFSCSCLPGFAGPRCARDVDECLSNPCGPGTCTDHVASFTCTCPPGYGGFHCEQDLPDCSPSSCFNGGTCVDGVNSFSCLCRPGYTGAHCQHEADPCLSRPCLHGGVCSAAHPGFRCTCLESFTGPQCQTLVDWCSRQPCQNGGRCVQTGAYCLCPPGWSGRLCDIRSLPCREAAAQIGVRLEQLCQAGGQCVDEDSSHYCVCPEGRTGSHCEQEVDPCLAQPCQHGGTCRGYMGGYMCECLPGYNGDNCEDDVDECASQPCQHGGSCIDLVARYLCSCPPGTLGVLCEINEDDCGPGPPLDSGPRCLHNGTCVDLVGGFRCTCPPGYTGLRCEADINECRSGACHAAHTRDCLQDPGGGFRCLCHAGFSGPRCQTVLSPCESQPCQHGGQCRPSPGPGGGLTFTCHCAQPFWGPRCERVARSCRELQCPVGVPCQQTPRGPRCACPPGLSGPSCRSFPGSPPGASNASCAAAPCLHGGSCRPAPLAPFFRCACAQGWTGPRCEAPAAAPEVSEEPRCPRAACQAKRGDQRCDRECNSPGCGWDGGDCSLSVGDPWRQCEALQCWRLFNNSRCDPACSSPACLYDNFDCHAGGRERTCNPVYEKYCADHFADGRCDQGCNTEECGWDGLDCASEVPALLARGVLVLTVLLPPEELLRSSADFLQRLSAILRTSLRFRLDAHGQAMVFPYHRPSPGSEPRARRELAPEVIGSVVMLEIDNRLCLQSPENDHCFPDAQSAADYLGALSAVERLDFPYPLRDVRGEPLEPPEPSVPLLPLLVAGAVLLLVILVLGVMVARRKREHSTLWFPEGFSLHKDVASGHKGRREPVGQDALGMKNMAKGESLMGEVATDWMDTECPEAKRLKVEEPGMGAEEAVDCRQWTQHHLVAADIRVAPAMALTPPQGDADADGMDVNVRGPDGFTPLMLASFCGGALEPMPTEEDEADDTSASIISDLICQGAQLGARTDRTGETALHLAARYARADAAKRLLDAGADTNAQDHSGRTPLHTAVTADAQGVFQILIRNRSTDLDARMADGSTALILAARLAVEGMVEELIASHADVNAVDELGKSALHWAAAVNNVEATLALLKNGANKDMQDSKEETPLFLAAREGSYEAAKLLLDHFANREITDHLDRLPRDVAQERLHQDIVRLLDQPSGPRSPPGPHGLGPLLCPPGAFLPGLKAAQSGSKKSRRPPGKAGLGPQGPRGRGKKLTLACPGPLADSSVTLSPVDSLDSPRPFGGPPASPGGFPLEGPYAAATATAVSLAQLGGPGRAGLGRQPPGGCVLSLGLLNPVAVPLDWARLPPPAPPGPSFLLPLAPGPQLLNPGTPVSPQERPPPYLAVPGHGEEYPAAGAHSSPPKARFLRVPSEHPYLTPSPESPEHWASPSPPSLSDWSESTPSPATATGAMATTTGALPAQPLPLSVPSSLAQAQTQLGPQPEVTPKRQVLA
Chain of Torsin-1A-interacting protein 2 (Homo sapiens) (Q8NFQ8 whole entry, looked up): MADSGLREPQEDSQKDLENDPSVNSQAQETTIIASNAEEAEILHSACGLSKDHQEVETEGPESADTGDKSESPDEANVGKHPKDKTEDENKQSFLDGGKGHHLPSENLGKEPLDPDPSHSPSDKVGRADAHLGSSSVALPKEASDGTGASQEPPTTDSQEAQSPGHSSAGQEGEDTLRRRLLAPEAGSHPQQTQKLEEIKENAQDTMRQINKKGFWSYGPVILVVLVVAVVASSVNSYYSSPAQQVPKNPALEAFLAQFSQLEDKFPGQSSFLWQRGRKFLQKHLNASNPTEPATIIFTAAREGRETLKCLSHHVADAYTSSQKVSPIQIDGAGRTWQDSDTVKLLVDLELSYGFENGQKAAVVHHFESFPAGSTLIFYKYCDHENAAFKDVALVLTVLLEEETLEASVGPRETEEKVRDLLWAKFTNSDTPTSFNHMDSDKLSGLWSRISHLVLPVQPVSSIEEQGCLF
Chain of Pro-neuregulin-1, membrane-bound isoform (Homo sapiens) (Q02297 whole entry, looked up, the tested form may be a part, canonical isoform): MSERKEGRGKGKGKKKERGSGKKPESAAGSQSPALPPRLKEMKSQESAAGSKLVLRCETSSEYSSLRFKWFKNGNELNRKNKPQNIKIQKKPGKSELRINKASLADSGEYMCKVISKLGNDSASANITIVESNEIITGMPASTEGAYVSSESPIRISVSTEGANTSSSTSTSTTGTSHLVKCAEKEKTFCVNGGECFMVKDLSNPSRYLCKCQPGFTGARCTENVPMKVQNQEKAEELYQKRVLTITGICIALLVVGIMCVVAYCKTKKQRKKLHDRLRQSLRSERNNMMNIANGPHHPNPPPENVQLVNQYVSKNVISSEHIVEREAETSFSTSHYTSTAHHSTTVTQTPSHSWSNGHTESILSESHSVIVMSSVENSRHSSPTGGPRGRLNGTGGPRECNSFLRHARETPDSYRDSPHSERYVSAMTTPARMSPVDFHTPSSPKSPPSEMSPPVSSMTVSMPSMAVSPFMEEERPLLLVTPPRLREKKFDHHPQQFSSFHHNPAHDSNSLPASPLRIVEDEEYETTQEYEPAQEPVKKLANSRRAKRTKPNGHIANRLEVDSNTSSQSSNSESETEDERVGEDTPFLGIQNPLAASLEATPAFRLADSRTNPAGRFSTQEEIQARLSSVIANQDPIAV

Regarding `O=C1[C@H]2[C@H]3[C@H](O)[C@H](O)CC(=NO[C@@H]4O[C@H](CO)[C@@H](O)[C@H](O)[C@H]4O)[C@@H]3CC[C@H]2C(=O)N1c1cccc(Oc2ccccc2)c1`, the composite z-score in test [1] is -0.309; in test [2] it was 0.21; in test [3], -0.125; in [4], 0.649; in test [5], 0.628; in test [6], 0.495. Also, the composite z-score was 1.02 in [7]; 0.365 in test [9]; 0.0373 in [10]; -0.175 in [11]; 0.879 in [15]; -0.028 in test [17]. For the same molecule, the composite z-score in test [18] is 0.672; in test [19] it was 0.449; in test [20], 0.0102. Moreover, the z-score is 0.423 (inactive) in [8]; -0.603 (inactive) in test [12]; 0.275 (inactive) in test [13]; 0.0506 (inactive) in test [14]; 0.364 (inactive) in [16].
For `CON=C(C)CCC(=O)OC[C@H]1O[C@H](C#Cc2ccccc2)C=C[C@@H]1Oc1ccc(C)cc1`, the composite z-score in test [1] is -0.453; in test [2], -0.172; in test [3], -0.0563; in [4] it was 0.33; in test [5] it was -0.598; in test [6], 0.108. The composite z-score in [7] was 0.394; in test [9], 0.423; in test [10] it was 0.0854; in test [11] it was 1.06; in test [15], 0.756; in test [17], -0.143. The results for the composite z-score in [18], in [19] and in [20] were 0.351, 0.326 and -0.0363, respectively. Besides, the z-score in [8] was -0.127 (inactive); in [12], 1.42 (inactive); in [13] it was -14.2 (active); in [14], 1.52 (inactive); in test [16], 0.149 (inactive).
Take `CCN1C(=O)[C@H]2[C@H]3[C@H](O)[C@H](O)CC(=NNC(=O)OCc4ccccc4)[C@@H]3CC[C@H]2C1=O`: the composite z-score in [1] was 0.18; in [2], -0.287; in [3], -0.153; in test [4] it was 0.0519; in [5], -0.311; in test [6], -0.003. Besides, the composite z-score in [7] is -0.514; in [9] it was 0.302; in test [10], -0.249; in [11] it was -0.738; in test [15], 0.614; in test [17], -0.044. The composite z-score is -0.0412 in test [18], -0.0028 in test [19] and -0.118 in test [20]. In addition, the z-score in test [8] was 0.639 (inactive); in test [12], -0.0309 (inactive); in test [13] it was -0.277 (inactive); in test [14], -0.133 (inactive); in [16], 0.801 (inactive).
As for `CC(C)=NO[C@H](C)c1cn([C@@H]2COC[C@H]2O)nn1`, the composite z-score was -0.517 in test [1]; -0.276 in test [2]; -0.163 in test [3]; 0.517 in test [4]; 0.712 in [5]; 0.0493 in test [6]. Also, the composite z-score is 0.305 in test [7]; 0.362 in [9]; -0.0618 in test [10]; 0.629 in test [11]; 0.242 in test [15]; -0.0936 in test [17]. Moreover, the composite z-score in [18] stood at 0.683; in test [19], 0.562; in test [20], 0.0102. Moreover, the z-score in test [8] was -0.807 (inactive); in test [12], -0.173 (inactive); in test [13], -1.02 (inactive); in test [14], 0.127 (inactive); in test [16], 0.132 (inactive).
`C[C@]12CCC3c4ccc(OCC5CO5)cc4CCC3C1CC[C@@H]2O` (stereo not given in full): the composite z-score was 0.157 in test [1]; 0.258 in test [2]; -0.0415 in test [3]; 0.381 in [4]; 1.04 in [5]; 0.703 in [6]. Moreover, the composite z-score in test [7] was 1.07; in test [9] it was 0.473; in test [10], -0.0994; in test [11] it was 0.205; in test [15] it was 2.11; in test [17], 0.124. In addition, the composite z-score turned out to be 0.0768 in [18], 0.162 in test [19] and 0.0025 in test [20]. Besides, the z-score was 1.05 (inactive) in test [8]; 0.199 (inactive) in test [12]; -4.77 (inactive) in [13]; -0.494 (inactive) in test [14]; 0.392 (inactive) in [16].

Values taken from PubChem BioAssay.
